The campaign covered roughly 360,000 compounds. About 17,000 (4.7%) were called active. Another 5% or so got no clear call; they are omitted. Rule as the data show it: active = activity change below about -50%; inconclusive = mostly about -30% to -49%; inactive = weaker than that. The sample as a whole holds a higher share of actives than the screen did.
experiment: qHTS for Inhibitors of Inflammasome Signaling: IL-1-beta AlphaLISA Primary Screen; conditions: THP-1 LPS/ATP IL-1B secretion, 16 h; at 57.5 µM, hits give low values
Description: Inflammasomes are a set of intracellular multi-protein complexes that enable autocatalytic activation of inflammatory caspases and drive the innate immune response to counter harmful agents. […] A qHTS assay, based on AlphaLISA technology, was developed to screen the Molecular Libraries Small Molecule Repository (MLSMR) to look for novel inflammasome inhibitors. The assay detects IL-1B using AlphaLISA anti-IL-1B acceptor and donor beads. A decreased emission signal, indicating reduced IL-1B secretion, is the desired outcome for this assay. NIH Chemical Genomics Center [NCGC] NIH Molecular Libraries Probe Centers Network [MLPCN] MLPCN Grant: MH095513 Assay Provider: Shyam Biswal Ph.D., Johns Hopkins University Immunity. 2012 Jul 27;37(1):85-95. PMID: 22819042 [2] Curr Pharm Des. 2012;18(16):2320-8. PMID: 22390695
Three microliters containing 3000 THP-1 cells were dispensed into the wells of solid, white, tissue culture treated Greiner 1,536-well plates. Library compounds and positive control, Glyburide, were pin-transferred (23 nL) by a Kalypsys pin-tool equipped with a 1,536-pin array, resulting in final compound concentration ranges of 2.5 nM to 57.5 uM. After 1 hr of cell culture incubation (37 °C, 5% CO2), 1 microL of 1 microg/mL lipopolysaccharide (250 ng/mL, final) and 5 mM ATP (1.25 mM, final) were added to stimulate the cells. After 16 hr of cell culture incubation with the compounds, 1.5 uL of anti-IL-1B acceptor beads (6 ug/mL, final) and biotinylated antibody (0.6 nM, final) were added to the plate, followed by a 1 hr incubation at ambient temperature. To detect the secreted IL-1B, 1.5 uL of AlphaLISA SA-Donor beads (24 ug/mL, final) were added, followed by 30 min of incubation in the dark at ambient temperature. The AlphaLISA signal was read by a PerkinElmer EnVision plate reader with an ultrasensitive luminescence detector and 1536 Plate HTS AlphaScreen aperture (excitation of 680nm and emission of 615nm).
% is scaled to controls: 0 for no effect and ±100 for the full control effect.

Activity change, active:
COc1ccc(C2Nc3ccccc3C(=O)N2Cc2ccccc2)cc1Cn1nnc2ccccc21 (stereo not drawn) -62.4%, CCOC(=O)c1cc(C)nc(S(C)(=O)=O)c1C#N -106%, COc1ccc2oc(=O)c(C(=O)N3CCCc4ccccc43)cc2c1 -74%, O=C(/C=C/c1ccccc1)c1ccccc1O -85.5%, COc1ccc2nc(/N=C(\N)NC(=O)Nc3ccccc3)nc(C)c2c1 -80.5%

Activity change, inactive:
CCOC(=O)C1CCCN(C(=O)C2CCN(S(=O)(=O)c3ccc(Cl)c(C(F)(F)F)c3)CC2)C1 (stereo not drawn) 16.1%, N#Cc1cccc(NC(=O)CN2CCCCCC2)c1 -4.14%, CCc1noc(C)c1C(=O)Nc1nc(-c2ccccc2)cs1 61.4%, CCOC(=O)c1cc2ccccc2n1CC(=O)c1ccccc1 28.5%, Cn1cnnc1Sc1ccc(CN2CCN(C3CCCC3)C(CCO)C2)o1 (stereo not drawn) 0.321%, CCOc1ccc(C2c3[nH]c4ccccc4c3CCN2Cc2cn(CC)nc2C)cc1 (stereo not drawn) 18.2%, COc1ccc(-c2ccc3[nH]c4c(c3c2)CCN2C[C@H]3[C@H](C)ON(C)[C@H]3C[C@@H]42)cc1 -18.3%, O=C(OCc1cn(-c2ccc(Cl)c(Cl)c2)nn1)c1ccccc1Cl -2.76%, CCOC(=O)c1c(-c2ccccc2)oc2ccc(OCC(=O)NN)cc12 -28.6%, CCCCC(O)C1=C[N+](=O)CC=C1 (stereo not drawn) -4.88%, CCC1CCCCN1C(=O)CSc1nc2c(c(=O)n(C)c(=O)n2C)n1C (stereo not drawn) 2.3%, C[C@H]1CN([C@@H](C)CO)C(=O)CCCn2cc(nn2)CO[C@@H]1CN(C)S(=O)(=O)c1cccs1 7.03%, CC(C)c1ccc(NC(=S)NNc2ccc(Cl)c(C(=O)O)c2)cc1 20.7%, COCCNC(=O)C1(C)CCCN(Cc2cccc(F)c2)C1 (stereo not drawn) -12.6%, CC(OC(=O)c1ccc2ccccc2n1)C(=O)c1ccccc1 (stereo not drawn) 14.9%, O=C(Nc1ccc(N2CCCC2=O)cc1)c1cncc(Br)c1 1.56%, Cc1ccc(S(=O)(=O)N(CCc2ccccc2)c2ccc3c(c2)C2CC3CCN2C(=O)OCc2ccccc2)cc1 (stereo not drawn) -16.8%, O=C(Nc1ccc(F)cc1)N1CCCC(c2nc3c(nnn3Cc3ccccc3Cl)c(=O)[nH]2)C1 (stereo not drawn) -15.2%, Cc1nnc(NC(=O)CSc2nc(C3CCCCC3)nc3ccccc23)s1 -0.35%, Cc1ccccc1S(=O)(=O)NC(=O)C1(C)CCN1C(=O)Cc1ccc(Cl)cc1Cl (stereo not drawn) -18.4%, COc1ccc(Cl)cc1NC(=O)CN(C)C(=O)c1cn(-c2ccccc2)nc1-c1cccs1 -15.3%, COc1cc2c(cc1OC)CN(CC(=O)Nc1ccc(F)cc1)CC2 14%, CC(=O)C1=CCC(c2ccccc2)N(S(=O)(=O)c2ccc(C)cc2)C1 (stereo not drawn) 0%

— PubChem BioAssay AID743279 (National Center for Advancing Translational Sciences (NCATS), 2014)
